The target of test [1] is Ribosomal protein S6 kinase beta-1 (Homo sapiens) (UniProt P23443). Conditions: at 1 µM.
The target is the same in test [2]. The settings on record: at 10 µM.
The target of test [3] is Serine/threonine-protein kinase Nek6 (Homo sapiens) (UniProt Q9HC98). Conditions: at 1 µM.
Test [4] shares this target. The settings on record: at 10 µM.
Test [5] deals with Serine/threonine-protein kinase Nek7 (Homo sapiens) (UniProt Q8TDX7). Conditions: at 1 µM.
For test [6] the target is unchanged. Conditions: at 10 µM.
The target of test [7] is T1, Serine/threonine-protein kinase NLK (Homo sapiens) (UniProt Q9UBE8).
T1 sequence (whole entry): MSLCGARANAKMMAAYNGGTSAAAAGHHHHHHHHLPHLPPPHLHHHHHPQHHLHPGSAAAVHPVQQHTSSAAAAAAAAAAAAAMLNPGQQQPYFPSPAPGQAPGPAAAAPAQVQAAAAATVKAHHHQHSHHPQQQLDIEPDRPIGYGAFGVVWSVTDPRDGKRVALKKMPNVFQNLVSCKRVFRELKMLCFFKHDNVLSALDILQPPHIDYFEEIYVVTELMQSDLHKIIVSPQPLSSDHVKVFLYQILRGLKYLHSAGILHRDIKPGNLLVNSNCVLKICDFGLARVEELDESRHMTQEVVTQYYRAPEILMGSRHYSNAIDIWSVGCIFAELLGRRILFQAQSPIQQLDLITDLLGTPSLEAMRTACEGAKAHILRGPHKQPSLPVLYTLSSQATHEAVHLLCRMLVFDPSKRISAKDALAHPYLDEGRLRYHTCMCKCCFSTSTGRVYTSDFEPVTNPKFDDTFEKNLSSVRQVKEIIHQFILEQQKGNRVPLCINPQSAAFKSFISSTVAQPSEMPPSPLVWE
Conditions: at 1 µM.

Test [8] addresses T1, Serine/threonine-protein kinase NLK (Homo sapiens). The settings on record: at 10 µM.
In test [9] the target is Serine/threonine-protein kinase PAK 2 (Homo sapiens) (UniProt Q13177). Conditions: at 1 µM.
Sequence of Serine/threonine-protein kinase PAK 2 (Homo sapiens) (Q13177 whole entry): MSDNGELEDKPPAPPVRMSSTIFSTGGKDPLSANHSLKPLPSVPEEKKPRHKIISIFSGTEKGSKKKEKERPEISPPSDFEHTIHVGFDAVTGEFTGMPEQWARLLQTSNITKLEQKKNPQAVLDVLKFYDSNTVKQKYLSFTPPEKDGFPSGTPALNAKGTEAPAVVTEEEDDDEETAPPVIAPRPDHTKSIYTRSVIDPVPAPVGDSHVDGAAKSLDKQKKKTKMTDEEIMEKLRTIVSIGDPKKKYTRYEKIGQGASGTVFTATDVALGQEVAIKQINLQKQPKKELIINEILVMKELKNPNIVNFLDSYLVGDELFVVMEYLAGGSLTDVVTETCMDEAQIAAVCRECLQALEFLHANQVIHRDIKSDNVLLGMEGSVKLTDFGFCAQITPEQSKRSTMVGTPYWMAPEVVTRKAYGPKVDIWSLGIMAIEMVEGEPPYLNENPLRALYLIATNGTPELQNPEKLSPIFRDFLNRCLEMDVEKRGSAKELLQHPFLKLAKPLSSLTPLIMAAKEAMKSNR
For test [10] the target is unchanged. Conditions: at 10 µM.
Test [11] deals with Serine/threonine-protein kinase PAK 4 (Homo sapiens) (UniProt O96013). Conditions: at 1 µM.
Test [12] shares this target. Conditions: at 10 µM.
The target of test [13] is Serine/threonine-protein kinase PAK 5 (Homo sapiens) (UniProt Q9P286). Conditions: at 1 µM.
Test [14] shares this target. The settings on record: at 10 µM.
Test [15] has as its target Serine/threonine-protein kinase PAK 6 (Homo sapiens) (UniProt Q9NQU5). Conditions: at 1 µM.
Test [16] has the same target. The settings on record: at 10 µM.
The target of test [17] is PAS domain-containing serine/threonine-protein kinase (Homo sapiens) (UniProt Q96RG2). Conditions: at 10 µM.
Sequence of PAS domain-containing serine/threonine-protein kinase (Homo sapiens) (Q96RG2 whole entry, the tested form may be a part): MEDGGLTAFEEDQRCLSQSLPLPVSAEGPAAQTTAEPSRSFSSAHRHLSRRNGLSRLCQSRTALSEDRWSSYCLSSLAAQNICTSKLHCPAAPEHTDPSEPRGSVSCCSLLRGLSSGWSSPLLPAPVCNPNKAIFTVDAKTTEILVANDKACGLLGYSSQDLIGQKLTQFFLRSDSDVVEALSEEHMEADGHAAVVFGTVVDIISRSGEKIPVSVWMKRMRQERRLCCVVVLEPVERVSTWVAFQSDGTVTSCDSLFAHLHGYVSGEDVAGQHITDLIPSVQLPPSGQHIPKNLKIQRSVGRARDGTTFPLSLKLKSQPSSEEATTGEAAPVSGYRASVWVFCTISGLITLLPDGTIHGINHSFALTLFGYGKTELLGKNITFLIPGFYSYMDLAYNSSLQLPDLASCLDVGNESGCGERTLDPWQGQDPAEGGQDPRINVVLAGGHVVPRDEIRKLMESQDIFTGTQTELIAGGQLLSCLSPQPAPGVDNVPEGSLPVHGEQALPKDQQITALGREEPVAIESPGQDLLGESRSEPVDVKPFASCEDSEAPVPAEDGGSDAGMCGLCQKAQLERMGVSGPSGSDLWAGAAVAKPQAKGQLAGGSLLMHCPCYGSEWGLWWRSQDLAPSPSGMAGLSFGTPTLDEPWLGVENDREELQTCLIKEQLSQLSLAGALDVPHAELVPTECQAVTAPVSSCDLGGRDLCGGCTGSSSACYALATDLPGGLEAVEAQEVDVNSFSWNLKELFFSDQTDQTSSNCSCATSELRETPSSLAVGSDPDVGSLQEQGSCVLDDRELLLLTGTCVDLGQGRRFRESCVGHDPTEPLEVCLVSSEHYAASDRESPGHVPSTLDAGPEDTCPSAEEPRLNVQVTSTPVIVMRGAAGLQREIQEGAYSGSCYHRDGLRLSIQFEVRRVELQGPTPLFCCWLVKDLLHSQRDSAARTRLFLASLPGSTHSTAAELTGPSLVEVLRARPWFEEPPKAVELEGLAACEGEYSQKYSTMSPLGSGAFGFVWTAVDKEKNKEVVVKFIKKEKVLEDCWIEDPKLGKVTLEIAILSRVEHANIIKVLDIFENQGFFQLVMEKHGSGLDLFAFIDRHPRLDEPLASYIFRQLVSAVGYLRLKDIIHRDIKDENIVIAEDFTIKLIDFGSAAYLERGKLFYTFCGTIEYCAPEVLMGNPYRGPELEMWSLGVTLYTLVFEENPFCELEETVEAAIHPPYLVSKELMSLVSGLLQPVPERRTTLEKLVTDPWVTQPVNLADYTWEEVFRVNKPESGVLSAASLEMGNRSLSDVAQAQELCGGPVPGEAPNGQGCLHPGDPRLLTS
Test [18] concerns the target Activated CDC42 kinase 1 (Homo sapiens) (UniProt Q07912). Conditions: at 1 µM.
Test [19] has the same target. The settings on record: at 10 µM.
Test [20] deals with ALK tyrosine kinase receptor (Homo sapiens) (UniProt Q9UM73). The settings on record: at 1 µM.
Sequence of ALK tyrosine kinase receptor (Homo sapiens) (Q9UM73 19-1620 limits assumed): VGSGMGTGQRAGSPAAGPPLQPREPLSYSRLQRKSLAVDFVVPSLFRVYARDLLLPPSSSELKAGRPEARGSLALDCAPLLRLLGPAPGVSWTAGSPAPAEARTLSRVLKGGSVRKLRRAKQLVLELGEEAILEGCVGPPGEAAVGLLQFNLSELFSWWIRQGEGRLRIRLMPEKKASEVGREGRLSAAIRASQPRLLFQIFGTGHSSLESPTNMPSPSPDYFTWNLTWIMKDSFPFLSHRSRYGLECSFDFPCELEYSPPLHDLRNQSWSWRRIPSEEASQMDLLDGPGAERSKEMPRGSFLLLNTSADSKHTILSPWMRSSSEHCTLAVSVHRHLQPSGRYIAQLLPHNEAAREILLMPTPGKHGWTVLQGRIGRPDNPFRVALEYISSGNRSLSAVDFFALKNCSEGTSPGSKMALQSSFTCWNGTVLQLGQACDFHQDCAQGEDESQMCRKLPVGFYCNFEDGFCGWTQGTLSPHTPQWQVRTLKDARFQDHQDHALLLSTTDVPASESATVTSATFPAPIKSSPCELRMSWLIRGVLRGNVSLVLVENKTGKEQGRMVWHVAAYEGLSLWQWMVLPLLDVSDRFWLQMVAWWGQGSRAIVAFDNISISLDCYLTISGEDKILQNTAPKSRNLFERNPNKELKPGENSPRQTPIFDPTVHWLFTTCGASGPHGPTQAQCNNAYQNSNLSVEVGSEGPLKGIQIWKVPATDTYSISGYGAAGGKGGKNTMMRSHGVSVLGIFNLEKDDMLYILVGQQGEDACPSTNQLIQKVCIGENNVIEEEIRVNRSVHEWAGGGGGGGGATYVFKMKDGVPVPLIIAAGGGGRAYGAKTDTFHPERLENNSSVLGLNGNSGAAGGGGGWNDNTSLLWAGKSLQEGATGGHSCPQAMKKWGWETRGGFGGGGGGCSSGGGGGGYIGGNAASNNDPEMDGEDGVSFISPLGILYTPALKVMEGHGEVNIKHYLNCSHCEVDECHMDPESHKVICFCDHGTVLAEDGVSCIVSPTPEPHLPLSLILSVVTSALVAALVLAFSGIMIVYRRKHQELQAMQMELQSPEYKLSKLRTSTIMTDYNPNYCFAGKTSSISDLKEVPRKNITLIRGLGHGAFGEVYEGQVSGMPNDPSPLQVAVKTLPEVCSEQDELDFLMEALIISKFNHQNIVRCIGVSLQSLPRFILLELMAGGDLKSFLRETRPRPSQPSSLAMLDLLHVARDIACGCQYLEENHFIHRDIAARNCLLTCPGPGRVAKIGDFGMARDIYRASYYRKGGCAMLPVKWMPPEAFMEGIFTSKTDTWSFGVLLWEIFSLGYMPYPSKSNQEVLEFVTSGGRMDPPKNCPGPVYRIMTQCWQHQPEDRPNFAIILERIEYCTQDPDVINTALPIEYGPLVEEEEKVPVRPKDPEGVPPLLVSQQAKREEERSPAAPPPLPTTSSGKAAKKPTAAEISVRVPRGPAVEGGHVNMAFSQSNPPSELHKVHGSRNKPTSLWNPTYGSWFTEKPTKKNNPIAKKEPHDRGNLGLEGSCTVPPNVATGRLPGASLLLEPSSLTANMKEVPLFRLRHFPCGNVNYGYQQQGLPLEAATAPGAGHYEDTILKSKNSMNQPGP

The results in this text go back to ChEMBL document CHEMBL2218924, “A broad activity screen in support of a chemogenomic map for kinase signalling research and drug discovery” (Biochem J, 2013).

Sequence of Ribosomal protein S6 kinase beta-1 (Homo sapiens) (P23443 whole entry, looked up): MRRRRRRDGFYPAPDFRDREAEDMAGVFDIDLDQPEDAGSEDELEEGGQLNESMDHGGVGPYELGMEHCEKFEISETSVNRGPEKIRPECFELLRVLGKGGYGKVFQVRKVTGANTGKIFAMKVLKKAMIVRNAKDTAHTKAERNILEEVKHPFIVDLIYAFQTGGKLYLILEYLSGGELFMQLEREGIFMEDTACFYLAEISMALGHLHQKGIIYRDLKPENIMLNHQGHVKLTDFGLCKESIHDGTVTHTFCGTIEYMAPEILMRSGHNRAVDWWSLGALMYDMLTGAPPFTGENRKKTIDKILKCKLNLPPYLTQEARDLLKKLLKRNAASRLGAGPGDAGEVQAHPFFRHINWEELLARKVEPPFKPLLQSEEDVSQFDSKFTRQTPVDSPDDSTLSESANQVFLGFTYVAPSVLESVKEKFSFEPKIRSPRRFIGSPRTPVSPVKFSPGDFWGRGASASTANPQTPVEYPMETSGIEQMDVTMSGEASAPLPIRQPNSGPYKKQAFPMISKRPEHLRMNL
Sequence of Serine/threonine-protein kinase Nek7 (Homo sapiens) (Q8TDX7 whole entry, looked up): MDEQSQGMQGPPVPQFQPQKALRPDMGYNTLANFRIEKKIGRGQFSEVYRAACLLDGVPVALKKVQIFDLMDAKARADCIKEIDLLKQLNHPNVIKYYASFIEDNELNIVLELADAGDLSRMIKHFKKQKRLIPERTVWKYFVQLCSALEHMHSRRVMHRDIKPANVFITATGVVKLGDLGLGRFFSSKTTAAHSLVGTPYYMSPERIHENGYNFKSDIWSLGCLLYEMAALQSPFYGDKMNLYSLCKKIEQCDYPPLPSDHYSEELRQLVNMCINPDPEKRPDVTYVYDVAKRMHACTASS
Sequence of Serine/threonine-protein kinase PAK 6 (Homo sapiens) (Q9NQU5 whole entry, looked up): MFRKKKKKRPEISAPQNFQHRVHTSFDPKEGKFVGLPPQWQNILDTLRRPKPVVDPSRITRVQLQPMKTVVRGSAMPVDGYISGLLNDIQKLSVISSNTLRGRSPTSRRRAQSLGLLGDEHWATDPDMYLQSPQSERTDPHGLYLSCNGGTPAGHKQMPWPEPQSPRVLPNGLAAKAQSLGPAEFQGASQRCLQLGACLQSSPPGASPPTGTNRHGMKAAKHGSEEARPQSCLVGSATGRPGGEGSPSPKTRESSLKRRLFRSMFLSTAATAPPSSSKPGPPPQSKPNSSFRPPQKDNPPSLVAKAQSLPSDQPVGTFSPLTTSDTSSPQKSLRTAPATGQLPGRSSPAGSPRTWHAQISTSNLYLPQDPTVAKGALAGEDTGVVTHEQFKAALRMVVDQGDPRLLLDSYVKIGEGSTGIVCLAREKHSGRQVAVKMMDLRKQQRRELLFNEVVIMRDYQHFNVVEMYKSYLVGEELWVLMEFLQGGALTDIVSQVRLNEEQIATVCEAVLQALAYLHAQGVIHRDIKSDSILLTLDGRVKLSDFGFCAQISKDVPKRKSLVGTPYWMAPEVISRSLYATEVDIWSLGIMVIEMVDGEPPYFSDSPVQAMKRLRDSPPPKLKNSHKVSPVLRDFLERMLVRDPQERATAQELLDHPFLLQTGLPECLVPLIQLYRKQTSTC

For the compound `Oc1ccc(-c2nc(-c3ccc(F)cc3)c(-c3ccncc3)[nH]2)cc1`, the residual activity was 72% in test [1]; 25% in test [2]; 105% (inactive) in test [3]; 110% in [4]; 114% (inactive) in test [5]; 103% (inactive) in [6]. Further, the residual activity was 49% in test [7]; 13% in test [8]; 95% in test [9]; 85% in test [10]; 107% in test [11]; 96% in test [12]. Further, the residual activity in [13] was 99%; in test [14], 85%; in [15] it was 88%; in test [16], 84%; in [17] it was 34%; in test [18], 81%. The residual activity in test [19] came out at 27%; in [20] it was 83%.
With `O=C(O)c1ccc2c3c1cccc3c(=O)n1c3ccccc3nc21`, the residual activity was 89% in test [1]; 46% in test [2]; 109% (inactive) in [3]; 101% in test [4]; 114% (inactive) in test [5]; 108% (inactive) in test [6]. Moreover, the residual activity in test [7] was found to be 107%; in test [8] it was 72%; in [9] it was 101%; in [10] it was 95%; in test [11], 100%; in test [12], 98%. The residual activity in test [13] was found to be 100%; in test [14] it was 96%; in [15], 91%; in [16] it was 85%; in test [17], 98%; in [18], 94%. Besides, the residual activity in test [19] amounted to 75%; in test [20] it was 70%.
Regarding `Cn1cnc2cc3c(Nc4cccc(Br)c4)ncnc3cc21`, the residual activity in [1] was 95%; in [2], 71%; in [3] it was 104% (inactive); in test [4], 104%; in test [5], 100% (inactive); in [6] it was 103% (inactive). In addition, the residual activity in test [7] is 93%; in [8], 73%; in test [9], 93%; in test [10], 90%; in [11] it was 100%; in test [12], 89%. Besides, the residual activity in [13] worked out at 98%; in test [14] it was 90%; in test [15], 90%; in test [16], 106%; in [17], 77%; in test [18], 66%. Also, the residual activity in test [19] was found to be 16%; in test [20], 85%.
In the case of `Oc1n[nH]c2nnc(-c3c(-c4ccccc4)nn4ccccc34)cc12`, the residual activity in [1] was 106%; in test [2], 96%; in test [3] it was 103% (inactive); in test [4], 110%; in test [5], 100% (inactive); in [6], 96% (inactive). In addition, the residual activity in [7] was determined as 90%; in test [8], 86%; in [9] it was 94%; in test [10] it was 99%; in [11] it was 95%; in test [12], 92%. The residual activity amounted to 101% in test [13]; 101% in [14]; 98% in [15]; 98% in [16]; 104% in [17]; 29% in test [18]. The residual activity in test [19] was 14%; in [20], 92%.
For the compound `Cn1cc(/C=C2\C(=O)Nc3ccc(S(N)(=O)=O)cc32)c2ccccc21`, the residual activity is 29% in test [1]; 11% in test [2]; 100% (inactive) in [3]; 112% in test [4]; 103% (inactive) in test [5]; 89% (inactive) in [6]. Further, the residual activity in test [7] was found to be 104%; in test [8] it was 84%; in test [9], 124%; in test [10], 91%; in test [11], 28%; in test [12], 7%. The residual activity was determined as 41% in [13]; 26% in test [14]; 46% in [15]; 22% in [16]; 71% in test [17]; 60% in test [18]. The results for the residual activity in [19] and in test [20] were 36% and 56%, respectively.
With `CCC(=O)Nc1ccc2ncnc(Nc3cccc(Br)c3)c2c1`, the residual activity in [1] was 111%; in test [2], 127%; in test [3], 79% (inactive); in test [4] it was 110%; in [5] it was 89% (inactive); in test [6], 114% (inactive). The residual activity in test [7] is 91%; in test [8] it was 64%; in [9] it was 110%; in test [10], 84%; in test [11], 99%; in [12], 86%. Besides, the residual activity in [13] was determined as 97%; in test [14] it was 98%; in test [15], 107%; in test [16] it was 93%; in test [17] it was 36%; in test [18], 70%. For the same compound, the residual activity stood at 36% in test [19] and 81% in test [20].
On to `Oc1c2ccccc2c2c3c(cccc13)N=N2`, for which the residual activity in [1] is 55%; in [2], 14%; in test [3], 107% (inactive); in test [4], 101%; in [5], 99% (inactive); in test [6], 89% (inactive). Moreover, the residual activity came out at 78% in [7]; 71% in test [8]; 96% in test [9]; 86% in [10]; 88% in [11]; 45% in [12]. In addition, the residual activity in test [13] was 99%; in test [14], 64%; in [15], 91%; in [16], 49%; in test [17], 81%; in test [18] it was 50%. Besides, the results for the residual activity in test [19] and in test [20] were 12% and 61%, respectively.
In the case of `Cc1nc2cc3nc(-c4cccs4)cnc3cc2n1C`, the residual activity was 98% in test [1]; 112% in [2]; 104% (inactive) in test [3]; 112% in test [4]; 102% (inactive) in [5]; 107% (inactive) in test [6]. For the same compound, the residual activity stood at 104% in test [7]; 95% in [8]; 99% in test [9]; 86% in test [10]; 95% in test [11]; 101% in test [12]. In addition, the residual activity in [13] stood at 106%; in test [14], 105%; in [15], 111%; in test [16] it was 102%; in test [17], 86%; in test [18] it was 107%. Further, the residual activity in test [19] was 74%; in test [20] it was 93%.
On to `O=C1NC(=O)/C(=C\c2ccc3nccnc3c2)S1`, for which the residual activity in test [1] is 68%; in [2], 50%; in test [3] it was 91% (inactive); in [4] it was 96%; in test [5], 100% (inactive); in test [6], 106% (inactive). The residual activity in test [7] came to 89%; in [8], 55%; in test [9], 102%; in [10], 75%; in test [11] it was 95%; in [12], 86%. Also, the residual activity in [13] came out at 86%; in [14] it was 99%; in [15] it was 92%; in test [16], 94%; in [17], 11%; in test [18], 84%. For the same compound, the results for the residual activity in [19] and in [20] were 66% and 49%, respectively.
Consider `O=c1cc(-c2cccc3c2Sc2ccccc2S3)oc(N2CCOCC2)c1`, for which the residual activity is 119% in [1]; 93% in test [2]; 108% (inactive) in [3]; 122% in [4]; 109% (inactive) in test [5]; 140% (inactive) in [6]. In addition, the residual activity was 101% in test [7]; 101% in [8]; 113% in test [9]; 95% in test [10]; 106% in test [11]; 96% in [12]. The residual activity was determined as 108% in [13]; 91% in test [14]; 89% in [15]; 72% in test [16]; 80% in [17]; 89% in [18]. For the same compound, the residual activity in test [19] amounted to 84%; in [20], 97%.
Take `NC(=O)c1ccc2[nH]c(-c3ccc(Oc4ccc(Cl)cc4)cc3)nc2c1`: the residual activity in test [1] is 92%; in test [2], 90%; in [3], 117% (inactive); in [4], 113%; in test [5], 102% (inactive); in test [6], 104% (inactive). The residual activity in [7] was found to be 88%; in test [8], 59%; in test [9], 111%; in test [10], 82%; in test [11], 97%; in test [12] it was 92%. For the same compound, the residual activity is 99% in test [13]; 113% in [14]; 110% in [15]; 103% in test [16]; 123% in test [17]; 77% in [18]. Besides, the residual activity in [19] worked out at 61%; in test [20], 75%.
Consider `Cc1ccc(NC2=CC(=O)c3sc(C)nc3C2=O)cc1`, for which the residual activity was 115% in test [1]; 78% in [2]; 106% (inactive) in test [3]; 104% in test [4]; 109% (inactive) in test [5]; 92% (inactive) in [6]. In addition, the residual activity amounted to 86% in test [7]; 85% in test [8]; 93% in test [9]; 92% in test [10]; 98% in test [11]; 93% in test [12]. Further, the residual activity in test [13] was 121%; in [14] it was 94%; in test [15] it was 102%; in [16], 80%; in test [17] it was 82%; in test [18], 80%. The residual activity was 71% in test [19] and 86% in test [20].
